In the library only some 0.9% were active in any assay of this set; here they are far more common.
SRC1 TRFRET art = TR-FRET artefact, counter-screen to PPARgamma/SRC-1 agonist assay; TR-FRET detection artefact counter-screen, emission ratio; stronger effect = higher value; TR-FRET ratio at 8 µM; actives 0.34% (n = 99,000); in the data active = TR-FRET ratio above about 2300
TR-FRET SRC-2 ct = counter-screen for PPARgamma SRC-2 recruitment agonists: TR-FRET artefact; stronger effect = higher value; TR-FRET ratio at 8 µM; actives 0.4% (n = 200,000); AID 1049
PPARg SRC-1 ag = promotes SRC-1 coactivator recruitment by human PPARgamma; PPARgamma-SRC-1 coactivator recruitment biochemical assay; P37231; actives 0.41% (n = 200,000); AID 631; activation, % at 8 µM; in the data active = activation above about 19%
PPARg SRC-2 ag = PPARgamma-driven SRC-2 recruitment agonism; P37231; PPARgamma LBD-SRC-2 recruitment, biochemical; activation, % at 8 µM; actives 0.34% (n = 200,000); AID 1032; in the data active = activation above about 22%
PPARg SRC3 recr = PPARgamma-driven SRC-3 recruitment agonism; activation, % at 8 µM; actives 0.26% (n = 200,000); P37231; biochemical PPARgamma/SRC-3 coactivator recruitment assay; in the data active = activation above about 23%
SRC3 TRFRET art = flags TR-FRET format artefacts in PPARgamma SRC-3 recruitment agonist screen. TR-FRET artefact counter-screen, PPARgamma/SRC-3 format; stronger effect = higher value. AID 1048. actives 0.39% (n = 99,000). TR-FRET ratio at 8 µM
PPARg SRC2 ag = confirmation of agonists of SRC-2 recruitment by human PPARgamma | actives 52% (n = 790) | biochemical SRC-2 recruitment by PPARgamma | shares compounds with PPARg SRC3 recr | AID 1297 | activation, % at 8 µM; in the data active = activation above about 22%
PPARg SRC1 conf = human PPARgamma SRC-1 recruitment agonism, confirmation. activation, % at 8 µM. actives 43% (n = 790). AID 1300. PPARgamma–SRC-1 coactivator recruitment biochemical assay. shares compounds with PPARg SRC3 recr; in the data active = activation above about 20%
PPARg SRC3 ag = human PPARgamma SRC-3 recruitment agonism, confirmation | biochemical PPARgamma-SRC-3 coactivator recruitment, agonist mode | activation, % at 8 µM | actives 29% (n = 790) | shares compounds with PPARg SRC3 recr; in the data active = activation above about 24%
Numbers stand for hits; i = inactive; nt = no result given. Cut-off read from the data, not from the text of the source, unless noted: active = TR-FRET ratio above about 2000; inactive = the rest.

SMILES	SRC1 TRFRET art	TR-FRET SRC-2 ct	PPARg SRC-1 ag	PPARg SRC-2 ag	PPARg SRC3 recr	SRC3 TRFRET art	PPARg SRC2 ag	PPARg SRC1 conf	PPARg SRC3 ag
CCN(C(=O)CN1CCN(S(=O)(=O)c2cc(Cl)ccc2Cl)CC1)c1c(N)n(Cc2ccccc2)c(=O)[nH]c1=O	i	i	i	i	i	i	nt	nt	nt
CCn1c(=O)cc(SCC(=O)Nc2ccc(Cl)cc2)c2ccccc21	nt	i	39	i	i	nt	34	23	i
CCOc1cc(NC(=S)NCCOC)c(OCC)cc1NC(=O)c1ccco1	i	i	i	i	i	i	nt	nt	nt
COc1cc(CCC(=O)Nc2ccc(S(=O)(=O)NC3=NCCCCC3)cc2)cc(OC)c1OC	i	i	i	i	i	i	nt	nt	nt
COc1ccc2c(c1)nc(SCC(=O)c1ccc(Br)s1)n2C	nt	i	i	28	i	nt	39	27	28
COC(=O)Cc1c(C)c2ccc(OC(=O)c3ccccc3)cc2oc1=O	nt	i	i	i	i	nt	nt	nt	nt
O=C(/C=C/c1ccccc1)N1CCN(c2c(Cl)cccc2[N+](=O)[O-])CC1	i	i	i	i	i	i	nt	nt	nt
O=C(N/N=C\c1c(O)ccc2ccccc12)c1ccc(Cn2cccn2)o1	i	i	i	i	i	i	nt	nt	nt
O=c1c(Cl)c(N2CCN(S(=O)(=O)c3ccc(F)cc3)CC2)cnn1-c1cccc(Cl)c1	nt	i	47	i	45	nt	45	39	24
Cc1ccccc1NC(=S)N(CCCN1CCCCC1)Cc1ccco1	i	i	i	i	i	i	nt	nt	nt
COC(=O)c1[nH]c2ccc(Br)cc2c1NC(=O)CN1CCCc2ccccc21	nt	2282	32	42	50	nt	i	i	i
CCSc1nc(N)c2c3c(sc2n1)CCC3	nt	2185	i	28	32	nt	i	i	i
COc1cccc(Nc2nc(-c3sc(NC(=O)c4ccccc4)nc3C)cs2)c1	nt	i	i	i	26.7	nt	41.5	25.7	i
Fc1ccc2nc(N3CCOCC3)sc2c1	i	i	i	i	i	i	nt	nt	nt
O=C(CSc1ccccc1)Nc1ccc(C(=O)Nc2ccc(O)cc2)cc1	i	i	26	37	i	i	30	22	i
CCSc1oc(-c2ccccc2)nc1S(=O)(=O)c1ccccc1	nt	i	i	i	i	nt	nt	nt	nt
COc1ccc(CNC(=O)CSc2cc(=O)n(C)c3ccccc23)cc1	2843	2425	40	26	24	2050	37	24	24
CCOC(=O)CC(=O)CSc1ncnc2c1oc1ccccc12	nt	3929	96	87	138	nt	55	36	37
COc1ccc(OCC(=O)Nc2cc(-c3nn4c(C)nnc4s3)ccc2C)cc1	nt	i	27.6	i	i	nt	i	i	i
Cc1cccc(N=C2NC(=O)S/C2=C\c2ccco2)c1	2337	i	22	i	i	i	i	i	i
COc1ccc(CN(CC2CCC(C(=O)O)CC2)C(=S)Nc2cc(Cl)ccc2OC)cc1 (configuration not stated)	i	i	i	i	i	i	nt	nt	nt
S=c1[nH]nc(-c2cccc(Br)c2)o1	nt	4187	94	108	150	nt	68	48	48
CNC(=S)N1N=C(c2ccc(Br)cc2)CC1c1ccc(N(C)C)cc1 (configuration not stated)	4829	3604	27	i	29	4796	41	29	26
CC(=O)c1sc(NC(=O)c2ccco2)nc1-c1ccccc1	nt	i	i	i	i	nt	nt	nt	nt
CN(CCCNC(=O)CSc1cc(=O)n(C)c2ccc(Cl)cc12)Cc1ccccc1	3259	2374	50.6	57.6	46.4	3068	39.6	24.2	i
SMILES	SRC1 TRFRET art	TR-FRET SRC-2 ct	PPARg SRC-1 ag	PPARg SRC-2 ag	PPARg SRC3 recr	SRC3 TRFRET art	PPARg SRC2 ag	PPARg SRC1 conf	PPARg SRC3 ag
COc1cccc(C2C3=C(CCCC3=O)Nc3[nH]n(-c4ccccc4)c(=O)c32)c1 (configuration not stated)	i	i	i	i	i	i	nt	nt	nt
CNC(=S)N1N=C(c2ccc(OC)cc2)CC1c1ccc(N(C)C)cc1 (configuration not stated)	nt	i	i	i	i	nt	nt	nt	nt
CCOC(=O)c1cc(-c2ccc(N)cc2)sc1N	nt	i	i	28	i	nt	i	i	i
Cc1ccc(S(=O)(=O)N2CCCN(S(=O)(=O)c3ccc4c(c3)OCCO4)CC2)cc1	nt	i	i	i	i	nt	nt	nt	nt
Cn1c(=O)cc(OCCCC(=O)N2CCCCC2)c2ccccc21	nt	i	i	i	i	nt	nt	nt	nt
CCOC(=O)c1[nH]c2ccc(C)cc2c1N	i	i	i	i	i	i	nt	nt	nt
O=C(O)C1=C[C@@H](c2csc3ccccc23)C[C@@H](OCc2ccc(CO)cc2)O1	i	i	i	i	i	i	nt	nt	nt
c1cc2c(cnc3cscc32)s1	3316	2391	49	53	29	2526	62	51	42
COC(=O)c1cc([N+](=O)[O-])c(-n2ccnc2)c([N+](=O)[O-])c1	i	i	i	i	i	i	nt	nt	nt
CCc1ccc(-n2c(SCC(=O)Nc3cccc(S(=O)(=O)NC4=NCCCCC4)c3)nc3ccccc3c2=O)cc1	i	i	i	i	i	i	nt	nt	nt
CC(=O)c1cc(NC(=O)c2ccc(Cl)cc2)c(=O)oc1/C=C/N(C)C	nt	i	20	i	i	nt	i	i	i
COc1ccccc1C1Nc2cccc3cccc(c23)N1	nt	i	19	i	i	nt	i	i	i
CCC(C)NC(=O)c1cc(Sc2nnc(C)s2)nc2ccccc12 (configuration not stated)	i	i	i	i	i	i	nt	nt	nt
Cc1ccccc1S(=O)(=O)Nc1nc2ccccc2nc1N1CCOCC1	nt	2102	26	27	34	nt	43	37	28
CCOc1ccc(S(=O)(=O)N(C)c2ccc(OCC(=O)Nc3nc(-c4cc(OC)ccc4OC)cs3)cc2)cc1	2860	2453	25	26	i	2621	32	26	i
Cc1c(O)c2c3c(cccc3c1O)C(=O)N(c1ccccc1)C2=O	2683	2078	24.5	22.4	i	2155	26.2	i	i
c1csc(-c2cnc3ccccc3n2)c1	i	i	i	i	i	i	nt	nt	nt
CC[n+]1c(/C=C/c2ccc(N(C)C)cc2)ccc2ccccc21	3540	2167	61	64	47	2785	53	39	30
Cc1ccc(-n2c(SCC(=O)Nc3cc(S(=O)(=O)N4CCOCC4)ccc3Cl)nc3ccccc3c2=O)cc1	i	i	i	i	i	i	nt	nt	nt
CCCc1[nH]nc2c1C(c1ccc(OCCN3CCOCC3)c(OC)c1)C(C#N)=C(N)O2 (configuration not stated)	i	i	i	i	i	i	nt	nt	nt
O=C(O)c1ccc(N2C(=O)/C(=C/C=C/c3ccccc3)SC2=S)cc1	i	i	i	i	i	i	nt	nt	nt
CN(C)/C=C/c1oc2ccc(O)cc2c1[N+](=O)[O-]	i	i	i	24	i	i	i	i	i
Cc1ccsc1/C=C1\SC(N)=NC1=O	nt	i	i	i	i	nt	nt	nt	nt
Cc1ccc(OCCn2cc(/C=C3\C(=O)NN(c4ccccc4)C3=O)c3ccccc32)cc1	i	i	i	i	i	i	nt	nt	nt
Oc1c(Br)cc(C=Nc2ccc3nc(-c4ccccc4)[nH]c3c2)c(O)c1Br	i	i	22	i	i	i	i	i	i

Screening data as filed in PubChem.
